This is one part of a sample in which hits are shown more often than they occur.
HIV RNase H inh-1 – HIV-1 RT RNase H inhibitors, primary screen, biochemical, fluorescence; hit rate 1.9% among 65,000; RT-RNase H RNA/DNA duplex cleavage; inhibition, % at 10 µM; in the data active means inhibition above about 50%
HIV RNase H inh-2 – HIV-1 RT RNase H inhibitors, retest, confirmation, biochemical; shares compounds with HIV RNase H inh-1; Recombinant RT RNase H, fluorescent RNA/DNA duplex cleavage; inhibition, % at 10 µM; hit rate 39% among 1,000; AID 651, 2007; in the data active means inhibition above about 48%
Active calls of the source: *; ? = inconclusive.

SMILES	HIV RNase H inh-1	others
CCc1c(C)nc(N2CCOCC2)[nH]c1=O	-1
Nc1cc(C2CCCC2)nn1-c1ccccc1	-10
O=C(Nc1nc(NC(=O)c2ccco2)n(-c2ccccc2)n1)c1ccccc1	53*	HIV RNase H inh-2=29
Cc1cc(NC(=O)CSc2nc(C(C)C)nc3sc4c(c23)CCCC4)no1	70*	HIV RNase H inh-2=29
CCc1ccc(C(=O)CSC2=C(C#N)C(c3ccco3)C(C(C)=O)=C(C)N2)cc1 (configuration not stated)	0
CC(C#N)Sc1nc2ccccc2c(=O)n1-c1ccccc1 (configuration not stated)	-32
O=C(O)CCCNS(=O)(=O)c1ccc(NCc2ccccc2)c(C(=O)O)c1	-1
CCCCn1c(=O)c(C(=O)Nc2nc3ccccc3[nH]2)c(O)c2ccccc21	22
CC(C)Cn1cnc2c1c(=O)n(CC(=O)Nc1ccc3c(c1)OCO3)c(=O)n2Cc1ccccc1	-9
COc1ccccc1N(CC(=O)Nc1cc(C)on1)S(=O)(=O)c1cccs1	-3
Cc1nc(SCC(C)C)[nH]c(=O)c1Cc1ccccc1	-15
CC(C)C(c1nnnn1C1CCCCC1)N1CCOCC1 (configuration not stated)	4
Cn1c(=O)c2c(nc(N3CCN(Cc4ccccc4)CC3)n2CCSc2ncccn2)n(C)c1=O	1
COCCN1CSC(=S)N(Cc2ccco2)C1	63*	HIV RNase H inh-2=-8
O=C(CSc1nnc(-c2ccco2)c(-c2ccco2)n1)Nc1ccccc1	87*	HIV RNase H inh-2=37
O=C(NCCCN1CCCC1=O)c1ccc(Cl)c(NS(=O)(=O)c2ccc(F)cc2)c1	3
CC12C=CC3(CN(Cc4ccccc4)C(=O)C3C1C(=O)NCc1ccco1)O2 (configuration not stated)	-4
COc1ccc(NC(=O)CCn2cccc2)cc1	-3
Cc1cc(NC(=O)CSc2nc3sc4c(c3c(=O)n2C)CCCC4)no1	6
CCOC(=O)c1c(C)c(C(=O)NCc2ccc3c(c2)OCO3)c(C)n1C	0
CC(C)Oc1ccc(CSc2nnc3n(C)c(=O)c4c5c(sc4n23)CCCC5)cc1	9
COC(=O)C1=C(C)Nc2ncnn2C1c1ccc(OCc2ccccc2)cc1 (configuration not stated)	2
O=C(Oc1ccc(-c2cnc3ccccc3n2)cc1)c1ccco1	73*	HIV RNase H inh-2=?
Cc1cccn2c(=O)c3cc(C(=O)NC(C)c4ccccc4)c(=N)n(CCCn4ccnc4)c3nc12 (configuration not stated)	6
Cc1ccccc1NC(=O)c1nc[nH]c1C(=O)NCc1ccccc1	-20
SMILES	HIV RNase H inh-1	others
COC(=O)c1ccc2c(=O)n(Cc3ccco3)c(SCC(=O)Nc3ccccc3Cl)nc2c1	86*	HIV RNase H inh-2=67*
COc1ccc(N2CCN(Cc3cc(=O)oc4cc(-c5ccccc5)c(O)cc34)CC2)cc1	92*	HIV RNase H inh-2=69*
COc1cccc(NC(=O)CCSc2nnc3scc(-c4ccccc4)n23)c1	-76
CCN(CC)C(=O)CC(c1ccc(F)cc1)c1ccco1 (configuration not stated)	-16
O=C(OCc1nc2ccccc2s1)c1cccs1	-15
CCc1ccc(OCC(=O)Nc2ccc(-c3nc4ccccc4o3)c(O)c2)cc1	68*	HIV RNase H inh-2=?
CC1=CCC2(CO)COC(c3ccccc3O)C1C2 (configuration not stated)	-7
COc1cc(C2/C(=C(/O)c3ccc(F)cc3)C(=O)C(=O)N2CCCC(=O)O)ccc1O (configuration not stated)	4
CCOc1ccc(-c2nnn(CC(=O)NCc3ccco3)n2)cc1	1
Cc1sc2nc(SCC(=O)NCCOCCO)n(C)c(=O)c2c1C	-16
CNc1sc(C(=O)c2cccs2)c(N)c1-c1nc2ccccc2s1	75*	HIV RNase H inh-2=38
Cn1cc(SCC(=O)NCc2ccc3c(c2)OCO3)c2ccccc21	-34
O=C(COC(=O)c1ccccn1)NCCCc1ccccc1	-5
COc1ccccc1N1CCN(CC(=O)Nc2cc(C)nn2-c2nc(C)cc(C)n2)CC1	-9
Cc1ccccc1-c1nn2c(-c3ccccc3)nnc2s1	-26
Cc1ccc2nc(NC3=NCN(Cc4ccc5c(c4)OCO5)CN3)nc(C)c2c1	-5
Cc1cc(C)n(-c2ccc(C(=O)C(C#N)c3nc4ccccc4n3C)cc2)n1 (configuration not stated)	4
COc1ccc(C2=Nn3c(nnc3-c3cccnc3)SC2)cc1OC	-17
CCn1c(=O)n(CC(=O)NC2CCCC(C)C2C)c(=O)c2ccccc21 (configuration not stated)	1
O=C(Nc1ccccc1C(=O)N1CCCC1)c1cccc(S(=O)(=O)N2CCCCCC2)c1	-5
CCOC(=O)c1c(N)sc2c1CCC1C(=O)N(C3CCCCC3)C(=O)C21 (configuration not stated)	74*	HIV RNase H inh-2=68*
CCc1nn(C(C)C(=O)N2CCc3ccccc3C2)c(=O)c2cc3occc3n12 (configuration not stated)	-11
COc1ccc2[nH]c(=O)c(CN(C3CCCCC3)C(c3nnnn3Cc3ccco3)C(C)C)cc2c1 (configuration not stated)	51*	HIV RNase H inh-2=55*
CCCCS/C(=C(/C#N)C(N)=O)c1cc2c([nH]1)CCCC2	81*	HIV RNase H inh-2=0
CN(C/C(O)=C(\C#N)c1ccccc1)C1CCCCC1	-5
SMILES	HIV RNase H inh-1	others
O=C(Oc1cccnc1)c1ccco1	-13
COc1ccc(CCNC(=O)COC(=O)c2cnccn2)cc1	-2
O=C(COc1ccc2ccccc2c1CN1CCOCC1)N1CCc2ccccc21	-40
Cc1ccc(-c2nnc(N3CCOCC3)c3ccccc23)cc1S(=O)(=O)NCC1CCCO1 (configuration not stated)	-7
O=C(C1CCCN(S(=O)(=O)c2cnc[nH]2)C1)N1CC(=O)N(CCc2ccccc2)C(=O)C1 (configuration not stated)	-4
O=c1/c(=C/c2ccccn2)sc2nc3ccccc3n12	60*	HIV RNase H inh-2=79*
CN1Cc2sc(N)c(C#N)c2CC1(C)C	4
CCC(Sc1nc2ccccc2c(=O)n1CC1CCCO1)C(=O)NCc1cccnc1 (configuration not stated)	-13
CCC(c1nnnn1C1CCCCC1)N(Cc1ccco1)Cc1cc2ccc(OC)cc2[nH]c1=O (configuration not stated)	-8
CC(C)C(c1nnnn1C1CCCC1)N1c2ccccc2CC1C (configuration not stated)	74*	HIV RNase H inh-2=9
CCN(CC)S(=O)(=O)c1ccc2oc(C(=O)NCc3ccc(F)cc3)c(C)c2c1	5
Nc1nnc(Cc2ccc(Cl)c(Cl)c2)s1	21
O=C(NCCO)c1ccc2[nH]c3c(c2c1)CCCC3	6
Cc1ccc(C)n1-c1ccc(C(=O)N2CCOCC2)cc1	-18
Cc1ccc(CN2CCN(CC(=O)NCc3ccc(Cl)cc3)C2=O)cc1	-1
CCOC(=O)C1CCN(CCC(=O)Nc2cccc(Cl)c2)CC1	-6
CCOC(=O)c1ccc(NC(=O)NC2CC3CCC(C2)N3Cc2nnnn2C(C)(C)C)cc1 (configuration not stated)	-12
Cn1nc(-c2ccc(OCC(=O)NCC3CCCO3)cc2)c2ccccc2c1=O (configuration not stated)	-3
O=C(CSc1nnnn1C1CCCCC1)N1CCCC1	-5
NS(=O)(=O)c1ccc(NC(=O)c2ccccc2C(=O)N2CCCCC2)cc1	76*	HIV RNase H inh-2=14
COc1cc(C(=O)Nc2cc(Cl)ccc2C)c(-n2cnnn2)cc1OC	-3
CC1CC(c2ccccc2)n2nc(NC(=O)c3ccco3)nc2N1 (configuration not stated)	-2
C=CCNCc1cccn1-c1ccccc1	0
COC(=O)COc1ccc(S(=O)(=O)NCc2cccnc2)cc1C	-4

High-throughput results from PubChem.
